# Test results as given in PubChem BioAssay.
# A number with no mark means an inactive call. Active and inactive are the calls of the source. No rule for the calls is given here.
# Biological target: L-lactate dehydrogenase (Plasmodium falciparum (isolate CDC / Honduras)) (UniProt Q27743)
# Assay: PfLDH activity inhibition – cell lysate, 3D7 strain, counter-screen for P. falciparum growth inhibition project (AID 2304);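 also: 0% = vehicle and 100% = reference inhibitor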
# Details: P. falciparum 3D7 crude extract, LDH APAD/NBT absorbance; at 2 µM; stronger effect = higher value
# Chain of L-lactate dehydrogenase (Plasmodium falciparum (isolate CDC / Honduras)) (Q27743 whole entry, looked up): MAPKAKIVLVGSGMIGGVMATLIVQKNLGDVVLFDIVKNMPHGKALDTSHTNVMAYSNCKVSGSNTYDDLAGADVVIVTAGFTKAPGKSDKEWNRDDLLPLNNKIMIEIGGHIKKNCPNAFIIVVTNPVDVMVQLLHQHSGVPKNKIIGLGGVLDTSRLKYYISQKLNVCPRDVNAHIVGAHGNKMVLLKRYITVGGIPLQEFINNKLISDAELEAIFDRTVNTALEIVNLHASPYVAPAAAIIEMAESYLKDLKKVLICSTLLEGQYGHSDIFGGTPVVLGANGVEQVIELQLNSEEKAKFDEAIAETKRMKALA
row,SMILES,inhibition
1,CCCCNCc1ccc(-c2nc(CN(Cc3ccc(Cl)c(Cl)c3)S(=O)(=O)c3ccc(NC(C)=O)cc3)cs2)cc1,5%
2,CC(=O)Nc1nc(C(=O)Nc2cccc(-c3ccc4c(cnn4CC4CC4)c3)c2)cs1,2%
3,CCc1c[nH]c2c(N3CCCC3=O)cc(C(=O)N[C@@H](Cc3ccccc3)[C@H](O)CNC(C)(C)CCCC(C)C)cc12,1%
4,Nc1ncnc2cc(-c3cccc(S(N)(=O)=O)c3)sc12,2%
5,COc1cc(F)c2ncc(Cl)c(C(O)CN3CCC(NC(=O)c4ccc5c(n4)NC(=O)CO5)CC3)c2c1 (stereo not drawn),-1%
6,CCN(CC)C(=S)N=Nc1c(O)[nH]c2c(C)cccc12,3%
7,CCCCCCCCCn1c(NCc2cc(Cl)ccc2O)nc2ccccc21,-4%
8,CCCC(CNCc1cccc(C)c1)CNc1cc(=O)c2ccccc2[nH]1 (stereo not drawn),-7%
9,CCOc1ccc(-c2nonc2NC(=O)c2cccs2)cc1OCC,4%
10,COc1ccc2nccc([C@@H](O)CN3CCC(NCc4[nH]c5ccccc5c4F)CC3)c2c1,3%
11,CCc1c(CCNCCCCCCNCCc2ccc(OC)c(OC)c2CC)ccc(OC)c1OC,0%
12,COc1ccc2nccc(NN=Cc3ccc(F)cc3)c2c1,-2%
13,COc1ccc(-c2ccccc2CNC2Cc3ccccc3C2)cc1S(=O)(=O)NCCN1CCCC1,-3%
14,Cc1ccc(N/C(N)=N/c2ncccc2OCc2c(F)cccc2Cl)cc1,-2%
15,Cc1nc(N)nc(N)c1-c1ccc(Br)cc1,3%
16,CN(C)CCN(C)Cc1ccc(-c2ccc(NC(=O)c3cccc(Cl)c3)cc2)cc1,1%
17,CN1CCN(c2cc(NC(=O)c3ccc(-c4ccc(Cl)cc4)cc3)ccc2Cl)CC1,-2%
18,O=C(NCCCCN1CCN(c2cccc3c2OCCO3)CC1)c1ccc(NC(=O)c2cc(Cl)cc(Cl)c2)cc1,-3%
19,O=C(COc1ccc(Cl)c(Cl)c1)NCCCCCN1CCCN(C(=O)Nc2cc(Cl)cc(Cl)c2)CC1,-5%
20,CCN(CCCN1CCCCC1)c1cc(C)nc(Nc2cc(Br)ccc2C)n1,-7%

row,SMILES,inhibition
1,COc1ccc(-c2ccc(Nc3cccc(S(=O)(=O)CCN4CCC(CCN(C)C)CC4)c3)nc2)cn1,3%
2,O=C(Nc1cccc(-c2csc(-c3nc4ccccc4[nH]3)c2)c1)c1ccoc1,1%
3,CC(C)CNC(=O)c1cncc(-c2cccc(CNC3Cc4ccccc4C3)c2)c1,1%
4,CN(Cc1cccc(O)c1)C1CCCN(c2cc(NC(=O)c3ccc(F)cc3)ccn2)C1 (stereo not drawn),-2%
5,COCCNCc1ccc(-c2cccc(CN(C(=O)NCCc3ccccc3)C3CCN(Cc4ccccc4)CC3)c2)cc1,-4%
6,O=C(NCc1cccc(CN2CCOCC2)c1)c1cc(Br)cc(N2CCN(c3ccncc3)CC2)c1,-2%
7,CC(Oc1c(C2CCN(CCCCNC(=O)c3ccc(-c4ccc(Cl)cc4)cc3)CC2)ccc2c1CCCC2)C(N)=O (stereo not drawn),3%
8,CCn1ncc(Cl)c1CN(C)S(=O)(=O)c1ccc(Br)cc1,4%
9,NS(=O)(=O)c1ccc(CNC(=O)c2cnc3c(O)cccc3c2Nc2cccc(NC(=O)c3ccc(Cl)c(Cl)c3)c2)cc1,-1%
10,CC(C)C[C@H]1C(=O)N[C@H](C2Cc3ccccc3C2)C(=O)N1[C@@H](C(=O)Nc1ccccc1OCc1ccccc1)c1ccc(F)cc1F,5%
11,COc1ccc(CN(C)CCCOc2ccc(NC(=O)c3cccc4c(=O)c5cccc(C)c5[nH]c34)cc2)cc1OC,1%
12,CCCC1N=C(N)N=C(N)N1c1ccc(OC)cc1 (stereo not drawn),-3%
13,OCc1ccc2nc3c(cc2c1)-c1cccc2cccc-3c12,4%
14,COc1ccc(C)c(Nc2ccnc(Nc3ccc(-c4cnc[nH]4)cc3)n2)c1,-1%
15,Cc1[nH]c(C)c(-c2ccc(OCc3ccccc3)cc2)c(=O)c1Br,-2%
16,CCOc1ccc2nc(C)cc(NN=Cc3cccnc3)c2c1,1%
17,CN(C)CCNC(=O)c1ccc(-c2cnc3ccc(NCc4ccc(Cl)c(Cl)c4)nn23)cc1,-5%
18,COc1cccc(NC(=O)c2cc([N+](=O)[O-])ccc2NC(=O)CN2CCc3ccccc3C2)c1,-1%
19,CCNC(=O)NC1CCN(Cc2c(-c3cccs3)nc3ccccc3c2C(=O)N[C@@H](C)C2CCCCC2)CC1,-2%

# System: not listed separately
# Assay: inhibition of 3D7 malaria parasite growth – strain 3D7 (AID 2306);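 also: 0% = DMSO wells and 100% = chloroquine plus artemisinin control wells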
# Details: P. falciparum 3D7 erythrocytic growth, LDH absorbance, 72 h; at 2 µM; stronger effect = higher value
row,SMILES,growth inhibition
1,CCCCNCc1ccc(-c2nc(CN(Cc3ccc(Cl)c(Cl)c3)S(=O)(=O)c3ccc(NC(C)=O)cc3)cs2)cc1,96% (active)
2,CC(=O)Nc1nc(C(=O)Nc2cccc(-c3ccc4c(cnn4CC4CC4)c3)c2)cs1,95% (active)
3,CCc1c[nH]c2c(N3CCCC3=O)cc(C(=O)N[C@@H](Cc3ccccc3)[C@H](O)CNC(C)(C)CCCC(C)C)cc12,96% (active)
4,Nc1ncnc2cc(-c3cccc(S(N)(=O)=O)c3)sc12,98% (active)
5,COc1cc(F)c2ncc(Cl)c(C(O)CN3CCC(NC(=O)c4ccc5c(n4)NC(=O)CO5)CC3)c2c1 (stereo not drawn),102% (active)
6,CCN(CC)C(=S)N=Nc1c(O)[nH]c2c(C)cccc12,94% (active)
7,CCCCCCCCCn1c(NCc2cc(Cl)ccc2O)nc2ccccc21,97% (active)
8,CCCC(CNCc1cccc(C)c1)CNc1cc(=O)c2ccccc2[nH]1 (stereo not drawn),99% (active)
9,CCOc1ccc(-c2nonc2NC(=O)c2cccs2)cc1OCC,101% (active)
10,COc1ccc2nccc([C@@H](O)CN3CCC(NCc4[nH]c5ccccc5c4F)CC3)c2c1,102% (active)
11,CCc1c(CCNCCCCCCNCCc2ccc(OC)c(OC)c2CC)ccc(OC)c1OC,100% (active)
12,COc1ccc2nccc(NN=Cc3ccc(F)cc3)c2c1,98% (active)
13,COc1ccc(-c2ccccc2CNC2Cc3ccccc3C2)cc1S(=O)(=O)NCCN1CCCC1,96% (active)
14,Cc1ccc(N/C(N)=N/c2ncccc2OCc2c(F)cccc2Cl)cc1,86% (active)
15,Cc1nc(N)nc(N)c1-c1ccc(Br)cc1,98% (active)
16,CN(C)CCN(C)Cc1ccc(-c2ccc(NC(=O)c3cccc(Cl)c3)cc2)cc1,94% (active)
17,CN1CCN(c2cc(NC(=O)c3ccc(-c4ccc(Cl)cc4)cc3)ccc2Cl)CC1,99% (active)
18,O=C(NCCCCN1CCN(c2cccc3c2OCCO3)CC1)c1ccc(NC(=O)c2cc(Cl)cc(Cl)c2)cc1,101% (active)
19,O=C(COc1ccc(Cl)c(Cl)c1)NCCCCCN1CCCN(C(=O)Nc2cc(Cl)cc(Cl)c2)CC1,89% (active)
20,CCN(CCCN1CCCCC1)c1cc(C)nc(Nc2cc(Br)ccc2C)n1,98% (active)

row,SMILES,growth inhibition
1,COc1ccc(-c2ccc(Nc3cccc(S(=O)(=O)CCN4CCC(CCN(C)C)CC4)c3)nc2)cn1,100% (active)
2,O=C(Nc1cccc(-c2csc(-c3nc4ccccc4[nH]3)c2)c1)c1ccoc1,96% (active)
3,CC(C)CNC(=O)c1cncc(-c2cccc(CNC3Cc4ccccc4C3)c2)c1,100% (active)
4,CN(Cc1cccc(O)c1)C1CCCN(c2cc(NC(=O)c3ccc(F)cc3)ccn2)C1 (stereo not drawn),91% (active)
5,COCCNCc1ccc(-c2cccc(CN(C(=O)NCCc3ccccc3)C3CCN(Cc4ccccc4)CC3)c2)cc1,88% (active)
6,O=C(NCc1cccc(CN2CCOCC2)c1)c1cc(Br)cc(N2CCN(c3ccncc3)CC2)c1,99% (active)
7,CC(Oc1c(C2CCN(CCCCNC(=O)c3ccc(-c4ccc(Cl)cc4)cc3)CC2)ccc2c1CCCC2)C(N)=O (stereo not drawn),99% (active)
8,CCn1ncc(Cl)c1CN(C)S(=O)(=O)c1ccc(Br)cc1,90% (active)
9,NS(=O)(=O)c1ccc(CNC(=O)c2cnc3c(O)cccc3c2Nc2cccc(NC(=O)c3ccc(Cl)c(Cl)c3)c2)cc1,97% (active)
10,CC(C)C[C@H]1C(=O)N[C@H](C2Cc3ccccc3C2)C(=O)N1[C@@H](C(=O)Nc1ccccc1OCc1ccccc1)c1ccc(F)cc1F,90% (active)
11,COc1ccc(CN(C)CCCOc2ccc(NC(=O)c3cccc4c(=O)c5cccc(C)c5[nH]c34)cc2)cc1OC,96% (active)
12,CCCC1N=C(N)N=C(N)N1c1ccc(OC)cc1 (stereo not drawn),96% (active)
13,OCc1ccc2nc3c(cc2c1)-c1cccc2cccc-3c12,96% (active)
14,COc1ccc(C)c(Nc2ccnc(Nc3ccc(-c4cnc[nH]4)cc3)n2)c1,97% (active)
15,Cc1[nH]c(C)c(-c2ccc(OCc3ccccc3)cc2)c(=O)c1Br,97% (active)
16,CCOc1ccc2nc(C)cc(NN=Cc3cccnc3)c2c1,102% (active)
17,CN(C)CCNC(=O)c1ccc(-c2cnc3ccc(NCc4ccc(Cl)c(Cl)c4)nn23)cc1,98% (active)
18,COc1cccc(NC(=O)c2cc([N+](=O)[O-])ccc2NC(=O)CN2CCc3ccccc3C2)c1,100% (active)
19,CCNC(=O)NC1CCN(Cc2c(-c3cccs3)nc3ccccc3c2C(=O)N[C@@H](C)C2CCCCC2)CC1,95% (active)
